About 83,000 compounds went through this panel and 20% of them were active in at least one assay; those are over-represented in the sample as a whole.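 96-well plates, one dose, 48 hours. Percent growth reported; active if below 10.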 Values without a mark were called inactive. Activity calls are given as the source filed them.
Each compound was assayed on SF-295 CNS (assay: NCI-60 one-dose screen, 48 h (100 = growth as untreated, 0 = no growth, -100 = all killed)). Conditions: 10 µM unless noted.

**Q.** O=c1oc2c(cnc3ccccc32)cc1-c1cccc(Cl)c1 was tested. Which growth did it give?
**A.** Its growth is 101%.

**Q.** Which growth does the source give for CCOC(=O)c1c(C)nc2c(c1N)C(=O)C(=O)N2Cc1ccc(OC)cc1 here?
**A.** Its growth is 74.3%.

**Q.** For CCNC(=O)N1CCc2c(Br)c3c(c(OC)c2C1Cc1ccc(OC)cc1)OCO3 (stereo not drawn), which growth is on record?
**A.** The growth was 25.5%.

**Q.** With COc1cc2c(c(OC)c1OC)CCC(c1cccc(C(=O)Nc3ccc(Br)cc3)c1)O2 (stereo not drawn) as the compound, how does the growth read?
**A.** The growth was 56.5%.

**Q.** Which growth does the source give for OC1CSSC1Cn1cnc2c(Nc3ccc(OCc4cccc(F)c4)c(Cl)c3)ncnc21 (stereo not drawn) here?
**A.** Its growth is 4.71% (active).

**Q.** How did the growth turn out when Cc1ccc(OCCOCCOCCOc2ccc(C)n(O)c2=S)c(=S)n1O was run?
**A.** Its growth is 29.1%.

**Q.** With C=CN(C(=O)N1CCN(c2cc3c(cc2F)c(=O)c(C(=O)O)cn3C2CC2)CC1)c1nc(-c2ccc(Cl)cc2)cs1 as the compound, how does the growth read?
**A.** Its growth is 58.6%.

**Q.** How did the growth turn out when C#CCOc1cccc(Nc2ncnc3cc(NC(=O)CCl)ccc23)c1 was run?
**A.** The growth was -92.8% (active).

**Q.** Which growth does the source give for Cc1nc2ccccc2c(/C=C/c2ccc(F)cc2)c1C(=O)/C=C/c1ccccc1 here?
**A.** The growth was 32.5%.

**Q.** With COc1cc(/C=C/C(=O)N2CCN(C(=O)c3cc(OC)c(OC)c(OC)c3)CC2)ccc1OCCCOc1cc2c(cc1OC)C(=O)N1CCC[C@H]1C=N2 as the compound, how does the growth read?
**A.** Its growth is -33.4% (active).

**Q.** How did the growth turn out when O=C(NC1CCC(Br)CC1)C1CCCC(S(=O)(=O)NC2CCCCC2)C1 (stereo not drawn) was run?
**A.** The growth was -4.06% [25 µM] (active).

**Q.** With COc1cc(/C=C/c2cn[nH]c2-c2ccc(C)cc2)cc(OC)c1OC as the compound, how does the growth read?
**A.** Its growth is 11.5%.

**Q.** How did the growth turn out when COc1ccc(C/C(C)=C(\c2ccc(Cl)cc2)c2ccc(OCCN3CCCC3)cc2)cc1 was run?
**A.** Its growth is 99.2%.

Reference: PubChem BioAssay (NCI)
